Source: PubChem BioAssay (NCI)
About 83,000 compounds went through this panel and 20% of them were active in at least one assay; those are over-represented in the sample as a whole.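 Negative percent growth values reflect cell death: -40 means 40% of the cells present at the start died, and -100 means all died.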 Values without a mark were called inactive. Active and inactive are the calls of the source.

system: HT29 colon; assay: NCI-60 one-dose screen, 48 h (100 = growth as untreated, 0 = no growth, -100 = all killed); conditions: 10 µM unless noted
Procedure: Growth inhibition of the HT29 human tumor cell line is measured as a screen for anti-cancer activity. Cells are grown in 96 well plates and exposed to the test compound for 48 hours. Compounds are tested at a single concentration, which is 10^-5 M for most compounds. The reported endpoint is percent growth (GI% or GIPRCNT), where numbers from 0 - 100% represent growth inhibition, and numbers from -100% - 0 represent cell death. For example, a value of 40 represents 60% growth inhibition. A value of 0 means no net growth occurred over the course of the experiment. A value of -40 indicates 40% of cells at the beginning of the experiment died by the end of the experiment. A value of -100 means all cells are dead at the end of the experiment.
NCI-60 Human Tumor Cell Lines Screen was performed using the standard one-dose NCI protocol, which is described in more detail at https://dtp.cancer.gov/discovery_development/nci-60/default.htm.
Compounds with GIPRCNT values below 10 were considered active. Activity score was based on GIPRCNT using the following formula: […]
Score is 0 for GIPRCNT values of 100 or above, 50 for GIPRCNT values of 0, and 100 for GIPRCNT values of -100.

Structure (SMILES)	growth
COc1cccc(NCc2nnc(Nc3ccc(Cl)cc3)c3ccccc23)c1	-21% (active)
C[C@H](C(=O)N(CCc1ccc(Cl)c(Cl)c1)Cc1cncs1)[C@@H]1CC[C@H](C[C@H](C)n2cc(CN3CCC(c4ccc(Cl)cc4)CC3)nn2)O1	102%
COc1ccc(-c2nc(/C=C3\C(=O)N(C)c4ccccc43)c3ccccn23)cc1	96.8%
Cc1cccc(-c2nc(Nc3ccc4ncsc4c3)c3ccccc3n2)n1	43.1%
O=C1c2ccccc2C(=O)c2c1c(C(=O)NCc1ccccc1)c1ccccn21	80.6%
CCCCCCCC/C=C\CCCCCCCCOc1ccc(CC(=O)NCC[N+]2(C)CCOCC2)cc1	36.9%
C=C1CC[C@@H]2C(C)(C)[C@@H](O)CC[C@@]2(C)[C@@H]1COc1ccc2ccc(=O)oc2c1	64.3%
O=C(Nc1ncc(Cc2cc(C(F)(F)F)ccc2Cl)s1)c1cccs1	18.6%
O=c1c2ccccc2c(=O)c2c1sc1c(=O)c3ccc(O)cc3c(=O)c12	-47.4% (active)
O=c1nc(-c2ccccc2)c2cc(-c3ccc(C(F)(F)F)nc3)ccc2[nH]1	111%
N#Cc1nc(-c2ccccc2)oc1S(=O)(=O)N1CCN(c2ccc(F)cc2)CC1	46%
O=C(Nc1ccccc1[N+](=O)[O-])c1ccc(Cl)c(Cl)c1	98.7%
COc1cccc(Nc2ncnc3cc(NC(=O)CCl)ccc23)c1	-79.5% (active)
C#CCO[C@H]1CC(CC#C)(CC#C)C(=O)[C@@H]2[C@H]1[C@H]1C[C@@H]3[C@@]4(C)CCC[C@@](C)(C(=O)OC)[C@@H]4CC[C@@]23C=C1C(C)C	55.7%
O=C(/C=C(O)/C=C/c1cccc2[nH]ccc12)/C=C/c1cccc2[nH]ccc12	38.4%
O=S(=O)(Oc1ccc(Br)cc1)c1ccc(Cl)cc1	99%
O=C1/C(=C/c2ccc(F)cc2)CN(C(=O)C(Cl)Cl)C/C1=C\c1ccc(F)cc1	-24.7% (active)
CC1(C)CC(=O)c2c(nn(-c3ccc(Br)cc3)c2-c2cn(-c3ccccc3)nc2-c2cccnc2)C1	98.1%
COc1cc2nc3sc(C(=O)Nc4ccc(C(=O)OC(C)C)cc4)c(C(=O)Nc4ccc(Cl)cc4C)n3c(=O)c2cc1OC	41.2%
Cn1cc(-c2csc(-c3cn(CCCN4CCOCC4)c4ccccc34)n2)c2cccnc21	32.9%

Structure (SMILES)	growth
COc1ccc(C(=O)N2c3ccccc3Sc3ccccc32)c(C(F)(F)F)c1	3.4% (active)
O=C(O)c1ccc(-c2ccc(/C=N/Nc3nc(Nc4ccccc4)nc(N4CCCCC4)n3)o2)cc1	63.4%
COc1ccc(C2=CC(c3cc(OC)c(OC)c(OC)c3)n3ncnc3N2)cc1 (stereo not given)	1.66% (active)
C=CC(=O)Nc1ccc(Nc2nccc(-c3ccc(N4CCCC4)c(C#N)c3)n2)cc1	2.55% (active)
CC1CCN(C(=S)SCC(=O)NC(=O)c2ccccc2)CC1	101%
Fc1cccc(-c2ccc3c(c2)C2(CCNCC2)CN3)c1	93.1%
O=C(Cc1ccc(/C=C/C(=O)c2ncc[nH]2)cc1)Nc1cc(C(F)(F)F)cc(C(F)(F)F)c1	26.3%
C=C(C)[C@@H]1CC[C@]2(C(=O)N3CCN(C)CC3)CC[C@]3(C)[C@H](CC[C@@H]4[C@@]5(C)CC[C@H](OC(=O)c6ccccc6C(=O)O)C(C)(C)[C@@H]5CC[C@]43C)[C@@H]12	109%
Cc1ccc(CNc2c3ccccc3nc3ccccc23)cc1	10.3%
Fc1cc(Nc2ccc3c(OCCCN4CCOCC4)cccc3n2)ccc1Cl	-49.3% (active)
COC(=O)c1nc(-c2ccccc2)oc1S(=O)(=O)NCC(c1ccc(Cl)cc1)N1CCOCC1 (stereo not given)	40%
Cc1ccc(C)c2c(C)c(C(=O)Nc3cccc(-n4cccn4)c3)oc12	48.2% [50 µM]
COc1ccc(Oc2nc(Nc3ccc(N4CCOCC4)cc3)ncc2NC(=O)Nc2cc(OC)cc(OC)c2)cc1	-32.8% (active)
COc1ccc(C(=O)/C=C/c2ccc(Cl)cc2)cc1S(=O)(=O)Nc1c(N)nc(SC)[nH]c1=O	31.3%
CCCn1cnc2c(c1=N)C(c1ccc(F)cc1)c1sc3c(F)cccc3c1O2 (stereo not given)	63.6%
COc1cnc2c(c1)C(=O)c1c-2n(CCCCl)c(=O)c2ccncc12	49.5%
COC(=O)/C=C1/SC(=Nc2ccc([N+](=O)[O-])cc2)N(CCc2c[nH]c3ccc(O)cc23)C1=O	42.6%
O=C(O)COc1ccc(Cl)c(Cl)c1	112%
Cc1nc2sc(C(=O)Nc3cccc(Br)c3C)c(N)c2cc1C(O)c1ccccc1 (stereo not given)	9.11% (active)
O=C(Nc1ccccc1N1CCCC1=O)c1oc2ccc(F)cc2c1-c1cnn(-c2ccccc2)c1	62.2% [50 µM]
